# Key:
# Experiment in all cases: relative growth (AUC of 72 h growth curve relative to DMSO control, dAUC) (ratio); higher = more growth (less inhibition), active = hit call of the paper
# Details in all cases: 20 µM;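 active = growth AUC significantly below the DMSO wells by Dunnett test; inactive = the rest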
# [1] = system: Community 7
# Method in brief: (§1)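 Each chemical was tested at 20 µM (1% DMSO) in 96-well plates seeded with a 1:100 dilution of cultures grown to carrying capacity in Luria–Bertani medium. These were isolates from Icelandic stream sediments and Silwood Park soil, as well as whole sediment communities. A plate reader took A600 readings hourly over 72 h, and three biological replicates were averaged. Relative growth (dAUC) is the spline-integrated area under the growth curve relative to the mean of the DMSO controls.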
# [2] = system: Community 8
# Method in brief: as §1
# [3] = system: Community 9
# Method in brief: as §1
# [4] = system: Flavobacterium 1 (Flavobacterium glaciei)
# Method in brief: as §1
# [5] = system: Flavobacterium 2 (Flavobacterium succinicans)
# Method in brief: as §1
# [6] = system: Hymenobacter 1 (Hymenobacter glaciei)
# Method in brief: as §1
# [7] = system: Microbacterium 1 (Microbacterium arborescens)
# Method in brief: as §1
# [8] = system: Neobacillus 1 (Neobacillus soli)
# Method in brief: as §1
# [9] = system: Oryzobacter 1 (Oryzobacter terrae)
# Method in brief: as §1
# [10] = system: Paenibacillus 1 (Paenibacillus castaneae)
# Method in brief: as §1
# [11] = system: Prolinoborus 1 (Prolinoborus fasciculus)
# Method in brief: as §1
# [12] = system: Pseudomonas 1 (Pseudomonas baetica)
# Method in brief: as §1
# [13] = system: Pseudomonas 2 (Pseudomonas vancouverensis)
# Method in brief: as §1
# [14] = system: Pseudomonas 3 (Pseudomonas mandelii)
# Method in brief: as §1
# [15] = system: Pseudomonas 4 (Pseudomonas peli)
# Method in brief: as §1
# [16] = system: Pseudomonas 5 (Pseudomonas baetica)
# Method in brief: as §1
# [17] = system: Pseudomonas 6 (Pseudomonas sp.)
# Method in brief: as §1
# [18] = system: Rhizobium 1 (Rhizobium herbae)
# Method in brief: as §1
# [19] = system: Serratia 1 (Serratia sp. 2015-2462-01)
# Method in brief: as §1
# [20] = system: Sphingomonas 2 (Sphingomonas sp.)
# Method in brief: as §1
Structure (SMILES),relative growth [1],relative growth [2],relative growth [3],relative growth [4],relative growth [5],relative growth [6],relative growth [7],relative growth [8],relative growth [9],relative growth [10],relative growth [11],relative growth [12],relative growth [13],relative growth [14],relative growth [15],relative growth [16],relative growth [17],relative growth [18],relative growth [19],relative growth [20]
O=C(O)CNCP(=O)(O)O,1.06 (inactive),1.04 (inactive),1.04 (inactive),0.964 (inactive),1.02 (inactive),1.11 (inactive),1.05 (inactive),1.04 (inactive),1.02 (inactive),0.969 (inactive),0.991 (inactive),0.996 (inactive),0.994 (inactive),1.05 (inactive),0.979 (inactive),1 (inactive),1.1 (inactive),1.03 (inactive),1.01 (inactive),1.02 (inactive)
CCC(C)c1ccccc1OC(=O)NC (stereo not given),1.02 (inactive),1.05 (inactive),1.07 (inactive),1.11 (inactive),1.02 (inactive),0.856 (inactive),1.04 (inactive),1.06 (inactive),0.993 (inactive),1 (inactive),1.02 (inactive),0.95 (inactive),1.01 (inactive),1.07 (inactive),1.01 (inactive),1.04 (inactive),1.09 (inactive),1.01 (inactive),0.971 (inactive),1 (inactive)
Cc1c(COC(=O)[C@@H]2[C@H](/C=C(\Cl)C(F)(F)F)C2(C)C)cccc1-c1ccccc1 (racemic),1.06 (inactive),1.1 (inactive),0.947 (inactive),0.869 (inactive),1 (inactive),1.06 (inactive),1.05 (inactive),0.943 (inactive),1.07 (inactive),0.975 (inactive),0.977 (inactive),0.975 (inactive),0.983 (inactive),0.977 (inactive),0.995 (inactive),1.01 (inactive),0.949 (inactive),0.893 (inactive),1.01 (inactive),1.07 (inactive)
CC1(C(=O)Nc2ccc(O)c(Cl)c2Cl)CCCCC1,1 (inactive),0.942 (inactive),1.1 (inactive),0.982 (inactive),0.979 (inactive),0.654 (active),0.995 (inactive),0.99 (inactive),1.04 (inactive),0.954 (inactive),0.938 (inactive),1.08 (inactive),1.01 (inactive),1.05 (inactive),0.976 (inactive),1.02 (inactive),1.16 (inactive),0.84 (inactive),0.976 (inactive),0.967 (inactive)
COC(=O)N(C(=O)N1CO[C@@]2(C(=O)OC)Cc3cc(Cl)ccc3C2=N1)c1ccc(OC(F)(F)F)cc1,1.01 (inactive),1.02 (inactive),1.01 (inactive),1.1 (inactive),0.979 (inactive),1.05 (inactive),1.04 (inactive),1.03 (inactive),1.09 (inactive),0.948 (inactive),1 (inactive),1.02 (inactive),0.991 (inactive),1.04 (inactive),1.01 (inactive),0.965 (inactive),0.966 (inactive),1 (inactive),0.967 (inactive),0.861 (inactive)
CC(C)NC(=O)N1CC(=O)N(c2cc(Cl)cc(Cl)c2)C1=O,1.07 (inactive),0.959 (inactive),0.94 (inactive),0.854 (inactive),0.973 (inactive),0.959 (inactive),0.984 (inactive),0.961 (inactive),1.02 (inactive),0.996 (inactive),0.949 (inactive),0.913 (inactive),0.94 (inactive),0.906 (inactive),0.923 (inactive),0.954 (inactive),0.864 (inactive),1.03 (inactive),0.982 (inactive),0.971 (inactive)
CN1COCN(Cc2cnc(Cl)s2)/C1=N\[N+](=O)[O-],0.896 (inactive),1.02 (inactive),1.06 (inactive),1.02 (inactive),0.975 (inactive),0.998 (inactive),0.974 (inactive),1.01 (inactive),0.955 (inactive),0.945 (inactive),0.974 (inactive),0.927 (inactive),1.03 (inactive),1.05 (inactive),0.996 (inactive),1.04 (inactive),1.1 (inactive),1.01 (inactive),0.99 (inactive),1.05 (inactive)
CC(C)N(C)S(=O)(=O)NC(=O)c1cc(-n2c(=O)cc(C(F)(F)F)n(C)c2=O)c(F)cc1Cl,1.06 (inactive),1.08 (inactive),1.14 (inactive),1 (inactive),0.978 (inactive),1.04 (inactive),1 (inactive),0.98 (inactive),1.02 (inactive),0.99 (inactive),0.979 (inactive),1.01 (inactive),1.02 (inactive),1.04 (inactive),1.02 (inactive),1.06 (inactive),1.07 (inactive),1.05 (inactive),0.977 (inactive),1.07 (inactive)
CCCC1COC(Cn2cncn2)(c2ccc(Cl)cc2Cl)O1 (stereo not given),1.08 (inactive),1 (inactive),0.862 (inactive),0.937 (inactive),0.856 (inactive),0.937 (inactive),1.01 (inactive),0.88 (inactive),1.1 (inactive),0.935 (inactive),0.954 (inactive),1.08 (inactive),0.967 (inactive),1 (inactive),0.914 (inactive),0.987 (inactive),1.02 (inactive),0.931 (inactive),0.944 (inactive),1.11 (inactive)
COC(=O)Nc1nc2ccccc2[nH]1,0.965 (inactive),0.959 (inactive),1.04 (inactive),1.13 (inactive),1 (inactive),1.01 (inactive),0.974 (inactive),1.13 (inactive),1.07 (inactive),0.946 (inactive),1.03 (inactive),1.05 (inactive),0.975 (inactive),1 (inactive),1.01 (inactive),1.05 (inactive),1.08 (inactive),0.944 (inactive),0.978 (inactive),0.732 (inactive)
O=C(Nc1ccccc1-c1ccc(Cl)cc1)c1cccnc1Cl,1 (inactive),1.03 (inactive),0.999 (inactive),1.04 (inactive),1 (inactive),1.11 (inactive),1.01 (inactive),1.06 (inactive),0.99 (inactive),1.02 (inactive),0.978 (inactive),0.948 (inactive),0.972 (inactive),1 (inactive),0.986 (inactive),0.998 (inactive),0.959 (inactive),0.665 (inactive),0.971 (inactive),0.958 (inactive)
Nc1c(Cl)c(F)nc(OCC(=O)O)c1Cl,1.01 (inactive),1.04 (inactive),1.03 (inactive),1.07 (inactive),0.993 (inactive),1.03 (inactive),1.02 (inactive),1.04 (inactive),1.01 (inactive),1.03 (inactive),1 (inactive),0.977 (inactive),1 (inactive),0.978 (inactive),1.04 (inactive),0.947 (inactive),0.889 (inactive),0.958 (inactive),0.996 (inactive),1.11 (inactive)
CC(C)CC(C)c1sccc1NC(=O)c1cn(C)nc1C(F)(F)F (stereo not given),1.06 (inactive),1.01 (inactive),0.916 (inactive),1.02 (inactive),0.921 (inactive),0.945 (inactive),0.937 (inactive),0.924 (inactive),1.2,0.906 (inactive),0.895 (inactive),1.11 (inactive),0.985 (inactive),1.05 (inactive),1 (inactive),1 (inactive),1.05 (inactive),0.331 (active),0.974 (inactive),0.888 (inactive)
OC(Cn1cncn1)(c1ccc(F)cc1)c1ccccc1F (stereo not given),0.819 (inactive),1.04 (inactive),1.08 (inactive),1.12 (inactive),1.07 (inactive),1.13 (inactive),0.996 (inactive),1.08 (inactive),1.05 (inactive),1.05 (inactive),0.985 (inactive),0.993 (inactive),0.999 (inactive),1.03 (inactive),1.02 (inactive),1 (inactive),0.961 (inactive),0.971 (inactive),0.991 (inactive),1.03 (inactive)
